Assays:
Assay type in all cases: functional
Plasmodium falciparum [1] = assay: GSK_TCMDC: Inhibition of Plasmodium falciparum 3D7 in whole red blood cells, using parasite LDH activity as an index of growth. Test compounds present at 2uM
Plasmodium falciparum [2] = assay: GSK_TCMDC: Inhibition of Plasmodium falciparum Dd2 in whole red blood cells, using parasite LDH activity as an index of growth. Test compounds present at 2uM
HepG2 = assay: GSK_TCMDC: Percent inhibition of human HepG2 cell line. Test compounds present at 10uM.

| Compound | Inhibition (Plasmodium falciparum [1]) [%] | Inhibition (Plasmodium falciparum [2]) [%] | Inhibition (HepG2) [%] |
| --- | --- | --- | --- |
| Cc1ccc(-n2c(Sc3ncnc4sccc34)nnc2N2CCCC2)cc1 | 99 | 100 | 0 |
| O=C(c1ccc(-c2cnc3[nH]cc(-c4ccc(C(=O)N5CCOCC5)cc4)c3c2)cc1)N1CCOCC1 | 91 | 0 | 19 |
| Br.CC1(C)NC(N)=NC(=N)N1OCCCSc1ccccc1 | 93 | 94 | 69 |
| Cl.O=C(C=Cc1cccs1)N(CCCn1ccnc1)c1nc2ccc(F)cc2s1 | 98 | 28 | 0 |
| CCCC(C)N(Cc1ccc(C(C)(C)C)cc1)C(=O)c1cccc(OC)c1 (stereo not drawn) | 100 | 89 | 9 |
| CC(C)c1ccc(-c2nc3cc(Cl)cnc3[nH]2)cc1 | 87 | 77 | 3 |
| CCCCNC(=O)c1[nH]c2c(NC(=O)COc3ccccc3)cccc2c1-c1cccc(NC(=O)C(N)CO)c1 (stereo not drawn) | 87 | 0 | 11 |
| NC(=O)C1CCN(Cc2ccc(-c3cccc(-c4nc5cc(F)ccc5[nH]4)c3)cc2)CC1.O=C(O)C(F)(F)F | 90 | 3 | 10 |
| Cl.Nc1ccc2c(N)c3ccccc3nc2c1 | 93 | 74 | 20 |
| O=C(Nc1ccc2c(c1)CCNCC2)Nc1ccc2ccccc2c1.O=C(O)C(F)(F)F | 84 | 23 | 0 |
| COc1ccc(-c2nc(NC(=O)CS(=O)(=O)c3ccc(C)cc3)sc2C)cc1 | 100 | 94 | 56 |
| CC(C)N1CCC(N(Cc2ccc(-c3ccc(C(F)(F)F)cc3)cc2)C(=O)Cn2c(SCc3cccc(F)c3F)cc(=O)c3ccccc32)CC1.O=C(O)C(O)C(O)C(=O)O | 100 | 77 | 52 |
| CN1CCC(N(Cc2ccc(-c3ccc(C(F)(F)F)cc3)nc2)C(=O)Cn2c(CCc3cccc(F)c3F)cc(=O)c3ccccc32)CC1.O=C(O)C(O)C(O)C(=O)O | 91 | 85 | 60 |
| COc1ccc2c(N/N=C/c3ccccc3[N+](=O)[O-])ccnc2c1 | 100 | 97 | 98 |
| COc1c(C)cc(I)cc1CNCCCNc1cc(=O)c2ccccc2[nH]1 | 84 | 0 | 0 |
| O=C(Cc1cccc(Cl)c1)Nc1cccc(-c2c[nH]c3nc(Nc4cccc(OCc5ccccc5)c4)ncc23)c1.O=C(O)C(F)(F)F | 100 | 56 | 0 |
| O=C(NCCCCN1CCC(c2nc3ccccc3s2)CC1)c1cc2ccccc2[nH]1 | 86 | 64 | 43 |
| CC(=O)Nc1nc(C(=O)Nc2cccc(-c3ccc(-c4nc5ccccc5[nH]4)cc3)c2)cs1 | 100 | 60 | 88 |
| COc1ccc(-c2cc(C(=O)N3CCc4ccccc43)c3ccccc3n2)cc1OC | 85 | 48 | 5 |
| Cc1ccc(-c2ccc3c(c2)C=C(C(=O)NCC2CCN(CC4CCN(C(=O)/C=C/c5ccc(Cl)c(Cl)c5)CC4)CC2)CCC3)cc1 | 99 | 70 | 96 |
| Cc1cccc2nc(-c3ccc(-c4ccc(CNCc5cnn(-c6ccccc6)n5)cc4)cc3)[nH]c12.O=C(O)C(F)(F)F | 100 | 99 | 35 |

| Compound | Inhibition (Plasmodium falciparum [1]) [%] | Inhibition (Plasmodium falciparum [2]) [%] | Inhibition (HepG2) [%] |
| --- | --- | --- | --- |
| CCCCCOc1ccc(C(O)C(CN2CCCCC2)c2ccccc2)cc1.Cl (stereo not drawn) | 98 | 95 | 11 |
| CC(C)CNCc1cccc(-c2ccc(CNc3ccc(C(=O)c4ccccc4)cc3)cc2)c1.O=C(O)C(F)(F)F | 97 | 0 | 10 |
| Cc1cccc2nc(-c3ccc(-c4cccc(NC(=O)c5cnccc5C(F)(F)F)c4)cc3)[nH]c12 | 84 | 13 | 25 |
| CCCC(C)NC(=O)[C@H](CC1CCCCC1)NC(=O)c1ccc(O)c(-c2ccc(OC)cc2)c1 (stereo partly drawn) | 89 | 37 | 3 |
| N#Cc1cccc(NC(=O)Nc2ccc(-c3cccc(-c4nc5cc(F)ccc5[nH]4)c3)cc2)c1 | 100 | 100 | 64 |
| O=C(Nc1ccc(Cl)cc1)Nc1nc2cc([N+](=O)[O-])ccc2[nH]1 | 100 | 6 | 0 |
| Cc1nnc2c(NC(=O)NC3CCCC3)cc3cc(-c4ccc(CN5CCCCC5)cc4)ccc3n12 | 99 | 93 | 100 |
| COc1ccc2c(NN=Cc3ccccn3)ccnc2c1 | 100 | 96 | 14 |
| CN(C(=O)C(C)(C)Oc1ccc(Cl)cc1)C1CCN(CCCCCNC(=O)/C=C/c2ccc(Cl)c(Cl)c2)CC1 | 96 | 26 | 86 |
| CN1CCN(CCCN(Cc2cccc(-c3ccc(CNC4CCCC4)cc3)c2)C(=O)/C=C/c2ccccc2)CC1.O=C(O)C(F)(F)F | 98 | 96 | 62 |
| CCCN1CCC(c2c[nH]c3ccc(NC(=O)Nc4cccc(Cl)c4Cl)cc23)CC1 | 100 | 17 | 30 |
| CNc1ccc(CNCc2cccc(-c3ccc(-c4nc5ccccc5[nH]4)s3)c2)cc1.O=C(O)C(F)(F)F | 100 | 77 | 15 |
| CCN(CCCN1CCCCC1)c1cc(C)nc(Nc2ccc(C)c(C)c2)n1.O=C(O)C(F)(F)F | 100 | 60 | 30 |
| FC(F)(F)c1ccc2[nH]c(-c3cccc(-c4ccc(CNCC5CCCO5)cc4)c3)nc2c1.O=C(O)C(F)(F)F (stereo not drawn) | 99 | 99 | 29 |
| Cc1[nH]c(C)c(-c2ccc(OCc3cccc(C(F)(F)F)c3)nc2)c(=O)c1Br | 99 | 97 | 37 |
| COc1ccc(-n2nc(C(=O)NCc3ccccc3OC)c3ccccc3c2=O)cc1 | 100 | 94 | 2 |
| Cc1[nH]c(C)c(-c2ccc(CCc3ccc(C(F)(F)F)cc3)nc2)c(=O)c1Cl | 97 | 97 | 24 |
| O=C(c1ccccc1)N1CCC(CN2CCOC(c3ccccc3)(c3ccccc3)C2)CC1 | 94 | 95 | 14 |
| Cc1n[nH]c2cc(Nc3ccnc(Nc4cccc(CN5CCOCC5)c4)n3)ccc12 | 83 | 0 | 33 |
| Cc1cc(Cl)ccc1N(Cc1ccccc1)c1ccnc(Cl)n1 | 97 | 98 | 16 |
| COc1ccc(C(=O)C2CCN(CCCCNC(=O)c3ccc(NC(=O)c4ccc(Cl)cc4)cc3)CC2)c(OC)c1 | 98 | 13 | 47 |

| Compound | Inhibition (Plasmodium falciparum [1]) [%] | Inhibition (Plasmodium falciparum [2]) [%] | Inhibition (HepG2) [%] |
| --- | --- | --- | --- |
| CC(C)C(=O)ONC1=NC(C)(C)N(OCCCOc2cc(Cl)c(Cl)cc2Cl)C(NOC(=O)C(C)C)=N1 | 92 | 93 | 64 |
| Cl.N=c1n(CCN2CCCC2)c2ccccc2n1CC(O)c1ccc(Cl)c(Cl)c1 (stereo not drawn) | 100 | 6 | 36 |
| Cl.Oc1ccc2c(c1NCC1CCCCC1)CCCC2 | 99 | 99 | 11 |
| Cc1c(F)cc(C(=O)NC2CC2)cc1-c1ccc2c(cnn2S(=O)(=O)c2cccs2)c1 | 92 | 68 | 32 |
| O=C(NC(=S)NCc1ccncc1)c1ccccc1 | 94 | 0 | 0 |
| CC(c1cccc(S(=O)(=O)NCc2cccc(C(F)(F)F)c2)c1)N1CCC(N2CCCCC2)CC1 (stereo not drawn) | 99 | 35 | 37 |
| O=C(N[C@H]1CCN(Cc2ccc(OCCN3CCCC3)c(Cl)c2)C1)c1ccc(Cl)c(Cl)c1.O=C(O)C(F)(F)F | 100 | 46 | 68 |
| N#Cc1ccc(N2CCN(Cc3cccc(-c4ccc(-c5nc6cc(C(F)(F)F)ccc6[nH]5)cc4)c3)CC2)nc1.O=C(O)C(F)(F)F | 100 | 81 | 39 |
| CN(C)CCCOc1ccccc1CN1CC[C@H](NC(=O)c2ccc(Cl)c(Cl)c2)C1.O=C(O)C(F)(F)F | 94 | 54 | 42 |
| COc1cc(C(=O)N2CCOC(CCN3CCC[C@H]3C(=O)Nc3ccccc3)(c3ccc(Cl)c(Cl)c3)C2)cc(OC)c1OC (stereo partly drawn) | 98 | 88 | 3 |
| CN1CCN(CCCN(Cc2cccc(-c3cccc(CNC4CCCC4)c3)c2)C(=O)/C=C/c2ccccc2)CC1.O=C(O)C(F)(F)F | 100 | 99 | 84 |
| Cc1cc2ccccc2n1CC(=O)N1CC(C(=O)N2CCCCC2)Oc2ccccc21 (stereo not drawn) | 99 | 77 | 0 |
| Cc1c(CNCCCNc2cc(=O)c3ccccc3[nH]2)sc(C(F)F)c1Br.Cl | 98 | 29 | 0 |
| Cc1ccccc1N1CCN(c2ncc(C(=O)NC3CC3)cc2Cl)CC1.O=C(O)C(F)(F)F | 91 | 96 | 23 |
| Cc1nc2ccccc2c(O)c1[N+](=O)[O-] | 88 | 0 | 5 |
| COc1c(CN2CCCC2)cccc1-c1cc2c(-c3ccc(C(=O)O)c(C(C)C)c3)ccnc2[nH]1.O=C(O)C(F)(F)F | 99 | 98 | 56 |
| O=C(Cc1cccc2ccccc12)NC1CCN(c2ccnc3cc(Cl)ccc23)C1.O=C(O)C(F)(F)F (stereo not drawn) | 82 | 97 | 13 |
| Br.CC1(C)NC(N)=NC(=N)N1OCCNCc1ccc(Cl)cc1 | 95 | 0 | 5 |
| CN1CCN(CCCCCNc2c3ccccc3nc3ccccc23)CC1.Cl | 99 | 0 | 57 |

Source: ChEMBL document CHEMBL1157539, “Thousands of chemical starting points for antimalarial lead identification” (Nature, 2010)
